Drawing on PubChem BioAssay (NCI), this text covers growth for 14 compounds.

Test systems include HCT-15 colon; HT29 colon; SNB-75 CNS; SNB-19 CNS; U251 CNS; PC-3 prostate; SK-MEL-5 melanoma; UACC-62 melanoma; LOX IMVI melanoma; SK-MEL-28 melanoma.
What all share (test): NCI-60 one-dose screen, 48 h (100 = growth as untreated, 0 = no growth, -100 = all killed)
Holding throughout (settings): 10 µM unless noted

This is part of a sample that, as a whole, favours compounds with a hit. Of some 83,000 tested, about 20% had one in any assay.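 Cell lines were cultured in 96-well plates, exposed to a single compound concentration, and assessed for percent growth 48 hours later.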 A number with no mark means an inactive call. Activity calls are given as the source filed them. Rule for the calls: active = growth percent below 10; inactive = the rest.

`CN(C)CCn1c2ccc(N)cc2c2nc3ccccc3nc21`: the growth was 21.1% with HCT-15 colon; 21.3% in the experiment on HT29 colon; 54.2% with SNB-75 CNS; 32.1% in the experiment with SNB-19 CNS; 33.4% in the experiment with U251 CNS; 38.6% in the experiment with PC-3 prostate. In addition, the growth in the experiment on SK-MEL-5 melanoma was 27%; in the experiment on UACC-62 melanoma it was 35.2%; in the experiment on LOX IMVI melanoma, 9.95% (active).
For the compound `Cc1ccc(/C=C/c2nn3c(-c4ccco4)nnc3s2)cc1`, the growth in the experiment with HCT-15 colon was 96.1%; with HT29 colon, 103%; in the experiment on SNB-75 CNS it was 108%; with SNB-19 CNS, 92.6%; in the experiment with U251 CNS, 101%; in the experiment with PC-3 prostate, 98.4%. For the same compound, the values for the growth with SK-MEL-5 melanoma, in the experiment with UACC-62 melanoma and in the experiment on LOX IMVI melanoma were 98.4%, 90.7% and 105%, respectively.
Turning to `C/C(=N\NC(=S)Nc1ccc(Br)cc1)c1cc2ccccc2oc1=O`, the growth is 10% in the experiment on HCT-15 colon; 90.3% in the experiment on HT29 colon; 17.5% with SNB-75 CNS; 35.2% in the experiment on SNB-19 CNS; 17.8% with U251 CNS; 26.7% in the experiment with PC-3 prostate. The growth is -24.7% (active) with SK-MEL-5 melanoma, -20.5% (active) in the experiment on UACC-62 melanoma and 14% with LOX IMVI melanoma.
For `COc1cc(OC)c(S(N)(=O)=O)cc1C(=O)/C=C/c1ccccc1`, the growth was 11.3% in the experiment with HCT-15 colon; 25.3% with HT29 colon; 77.4% in the experiment on SNB-75 CNS; 47.5% in the experiment with SNB-19 CNS; 28.5% with U251 CNS; 32.9% in the experiment on PC-3 prostate. In addition, the growth with SK-MEL-5 melanoma is 23.2%; in the experiment with UACC-62 melanoma it was 42.8%; with LOX IMVI melanoma, 3.55% (active); with SK-MEL-28 melanoma, 58%.
`COc1ccc(Oc2ccc(C3CC(c4cc(OC)c(OC)c(OC)c4)=NN3C(C)=O)cc2)cc1` (stereo unspecified): the growth in the experiment on HCT-15 colon was 18.5%; with HT29 colon, 31.7%; in the experiment with SNB-75 CNS, 46%; with SNB-19 CNS, 30.8%; in the experiment on U251 CNS, 24.9%; with PC-3 prostate it was 18.3%. The growth in the experiment on SK-MEL-5 melanoma was 1.54% (active); in the experiment on UACC-62 melanoma it was 28.9%; in the experiment with LOX IMVI melanoma, 35.8%.
On to `Oc1ccccc1/C=N/Nc1nc(N/N=C/c2ccccc2O)nc(N2CCOCC2)n1`, for which the growth with HCT-15 colon was 3.87% (active); in the experiment on HT29 colon, 34.2%; with SNB-75 CNS it was -4.09% (active); with SNB-19 CNS, 41.7%; with U251 CNS it was 22%; in the experiment with PC-3 prostate it was 24.1%. The growth in the experiment with SK-MEL-5 melanoma is 65.8%; in the experiment with UACC-62 melanoma, 88.8%; with LOX IMVI melanoma it was 4.04% (active).
Regarding `Oc1ccc(CSc2nnc(-c3cnccn3)o2)c2cccnc12`, the growth in the experiment with HCT-15 colon was 13.8%; with HT29 colon, 25.2%; with SNB-75 CNS, 26.5%; in the experiment on SNB-19 CNS it was 18.1%; in the experiment on U251 CNS, 18.5%; in the experiment on PC-3 prostate, 15.2%. For the same compound, the growth was -38.5% (active) in the experiment on SK-MEL-5 melanoma, 15% with UACC-62 melanoma, 17.5% with LOX IMVI melanoma and 37.6% with SK-MEL-28 melanoma.
For `CN1CCN(c2ccc(NC(=O)Nc3ccc4c(ccn4-c4cccc(C(N)=O)n4)c3)cc2C(F)(F)F)CC1`, the growth was 3.6% (active) with HCT-15 colon; 5.77% (active) in the experiment on HT29 colon; 82.2% with SNB-75 CNS; 53.2% with SNB-19 CNS; 33.8% in the experiment on U251 CNS; 50.9% in the experiment on PC-3 prostate. Moreover, the growth was 75% with SK-MEL-5 melanoma, 94.1% in the experiment with UACC-62 melanoma and -27.7% (active) with LOX IMVI melanoma.
For the compound `N#C/C(=C\c1ccc(-c2ccc(F)cc2)o1)C(=O)Nc1ncc(Cc2ccc(Cl)cc2Cl)s1`, the growth was -31.7% (active) in the experiment on HCT-15 colon; 6.93% (active) in the experiment on HT29 colon; 58.3% in the experiment with SNB-75 CNS; -12.9% (active) in the experiment with SNB-19 CNS; 21.9% in the experiment on U251 CNS; 1.25% (active) in the experiment with PC-3 prostate. Moreover, the growth was 27.4% in the experiment with SK-MEL-5 melanoma, 15.9% in the experiment with UACC-62 melanoma and -85.6% (active) in the experiment with LOX IMVI melanoma.
As to `O=C1c2c(c3c4cc(O)ccc4oc3c3[nH]c4ccccc4c23)C(=O)N1O`, the growth with HCT-15 colon was 15.2%; with HT29 colon, -64.6% (active); with SNB-75 CNS it was -8.52% (active); with SNB-19 CNS, 16.4%; in the experiment with U251 CNS it was -3.58% (active); with PC-3 prostate, 12.8%. The results for the growth in the experiment with SK-MEL-5 melanoma, in the experiment on UACC-62 melanoma and in the experiment with LOX IMVI melanoma were -76.1% (active), -53.6% (active) and -67.8% (active), respectively.
As to `O=C(Cn1cc(CN2C(=O)c3ccc([N+](=O)[O-])cc3C2=O)nn1)Nc1ccccc1Br`, the growth is 102% in the experiment with HCT-15 colon; 112% with HT29 colon; 87.5% in the experiment on SNB-75 CNS; 102% in the experiment on SNB-19 CNS; 109% with U251 CNS; 102% with PC-3 prostate. In addition, the growth with SK-MEL-5 melanoma was 104%; with UACC-62 melanoma, 90.7%; in the experiment with LOX IMVI melanoma, 116%.
In the case of `Cc1cc(O)c2c(c1)C(=O)C(c1c(C)cc3c(c1O)C(=O)C=CC3=O)=CC2=O`, the growth in the experiment with HCT-15 colon is 46.5%; with HT29 colon, 65.3%; in the experiment on SNB-75 CNS, 92.3%; in the experiment with SNB-19 CNS, 99.9%; in the experiment with U251 CNS, 94%; in the experiment with PC-3 prostate, 82.9%. The growth was 102% with SK-MEL-5 melanoma, 61.5% with UACC-62 melanoma, 61.3% with LOX IMVI melanoma and 71.2% in the experiment with SK-MEL-28 melanoma.
Turning to `COc1ccc(/C=C/C(=O)c2nnn(-c3ccc(Br)cc3)c2C)cc1OC`, the growth with HCT-15 colon was 60.7%; with HT29 colon, 62.2%; with SNB-75 CNS it was 81.6%; with SNB-19 CNS, 78.9%; with U251 CNS, 86.8%; in the experiment on PC-3 prostate, 75.3%. Besides, the growth is 63.9% in the experiment on SK-MEL-5 melanoma, 62% in the experiment on UACC-62 melanoma, 43.5% in the experiment on LOX IMVI melanoma and 96.5% with SK-MEL-28 melanoma.
In the case of `CCc1ccc(NC(=O)N[C@@H](Cc2cccc(F)c2)C(=O)N[C@@H]2C(=O)N3CCC[C@H]3C(=O)N3CCCC[C@H]3C(=O)N[C@@H](C)C(=O)N3C[C@H](C)C[C@H]3C(=O)O[C@H]2C)c(F)c1`, the growth in the experiment on HCT-15 colon is 11.6%; with HT29 colon, 20.1%; in the experiment with SNB-75 CNS it was 20.8%; with SNB-19 CNS, 27.5%; in the experiment on U251 CNS, 31.1%; in the experiment on PC-3 prostate it was 15.1%. In addition, the growth is -20.9% (active) in the experiment on SK-MEL-5 melanoma, 21.1% in the experiment on UACC-62 melanoma, 14.1% in the experiment on LOX IMVI melanoma and 36.1% in the experiment with SK-MEL-28 melanoma.
